The text below walks through data of PubChem BioAssay AID449762 (Southern Research Specialized Biocontainment Screening …, 2010).

What is called inhibition is the drop in the measured response relative to a control, in per cent.

Out of some 330,000 compounds screened, about 1,900 (0.58%) were called active. Inconclusive results (about 4%) are left out. Only a sample is shown. Results with a measured potency or affinity are listed apart. A number with no mark means an inactive call. No stated cut-off is given here; in the data, inconclusive means inhibition above about 70% without an active follow-up result; inactive means below that.

The assay is described as follows: M. tuberculosis growth inhibition, HTS (AID 449762).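 Further: bacterial growth assessed after seven days of incubation.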 To be noted: M. tuberculosis H37Rv growth inhibition, 7H9 media; at 25 µM; stronger effect = higher value.
As to `Cc1cccc(Cn2c(SCC(=O)Nc3ccccc3)nc3c2c(=O)[nH]c(=O)n3C)c1`, the inhibition was -13.5%.
`CCCC(c1nnnn1CC1CCCO1)N1CCN(c2cc(Cl)ccc2C)CC1` (stereo not given): the inhibition was 1.1%.
Turning to `CCCCCCCc1nc2nc(C)c(Br)c(=O)n2[nH]1`, the inhibition is 8.34%.
Turning to `CCCn1c(SCC(=O)Nc2ccc3c(c2)OCCO3)nnc1-c1ccco1`, the inhibition was -7.16%.
For the molecule `O=C(C[C@H]1C/C=C\C[C@H](NC(=O)OCC2c3ccccc3-c3ccccc32)C(=O)OC[C@@H]2CCCN2C1=O)N[C@H](CO)Cc1ccccc1`, the inhibition is -0.02%.
As for `O=C(C[C@@H]1C/C=C\C[C@H](NC(=O)OCC2c3ccccc3-c3ccccc32)C(=O)OC[C@@H]2CCCN2C1=O)N[C@@H](CO)Cc1ccccc1`, the inhibition was 1.79%.
Take `Cc1occc1-c1nnc(SCC(=O)N(C)c2ccccc2)n1C`: the inhibition was -1.83%.
For `CC(=O)c1ccc(OCC(O)COc2ccc(C(C)=O)cc2)cc1`, the inhibition is 6.86%.
As to `CC(C)(c1ccccc1)c1ccc(OCC(O)CN2CCCC2)cc1` (stereo not given), the inhibition is 1.65%.
For the molecule `O=C(O)c1ccc(NC(=O)c2cccc(S(=O)(=O)Nc3ccc(C(=O)O)cc3)c2)cc1`, the inhibition is -1.83%.
`COc1ccccc1N1CCN(CC(=O)Nc2ccccc2C(=O)NCCc2ccccc2)CC1`: the inhibition was 33.8%.
On to `O=C(CN1CCN(c2ccc(O)cc2)CC1)Nc1ccccc1C(=O)NCCc1ccccc1`, for which the inhibition is -9.61%.
For `COc1cc(NS(=O)(=O)c2cc3c(cc2C)NC(=O)CO3)cc(OC)c1` the value was -11.6%; for `OC(COc1ccc(Cl)cc1Cl)Cn1ccnc1` (stereo not given), -1.41%; for `OC(Cn1ccnc1)c1ccc(Cl)cc1Cl` (stereo not given), -8.18%.
For `CCOC(=O)C1=C(CC)Nc2ccccc2N/C1=N\S(=O)(=O)c1ccccc1OC`, the inhibition is -0.62%.
On to `CC1(C)Cc2c(sc(NC(=O)C(C)(C)C)c2C#N)C(C)(C)N1`, for which the inhibition is -3.46%.
For `COc1cc(N=c2ssnc2Cl)cc(OC)c1OC` the value was -3.23%.
For the molecule `Cc1ccc(N=c2ssnc2Cl)cc1`, the inhibition was 0.3%.
As for `O=C(O)c1ccc(S(=O)(=O)N2CCC(n3nnc4cc(C(F)(F)F)ccc43)CC2)cc1`, the figure is 1.41%.
As for `C/C(=N\Nc1cc(Cl)nc(C)n1)c1ccccc1`, the figure is 5.34%; as for `C/C(=N\Nc1cc(Cl)nc(C)n1)c1ccc(C)cc1`, 66.8%.
For the molecule `Cc1ccc(S(=O)(=O)N2CCN(C(=O)COC(=O)/C=C/c3ccc(F)cc3)CC2)c(C)c1`, the inhibition was -1.22%.
`CCCOc1ccc(N2CC(C(=O)Nc3ccccc3C(=O)NC)CC2=O)cc1` (stereo not given): the inhibition is -2.1%.
With `O=C(CSc1ncnc2nc[nH]c12)c1ccccc1`, the inhibition is 9.21%.
For `COc1ccc(C(=O)CSc2ncnc3nc[nH]c23)cc1` the value was -0.73%; for `O=C(c1ccc(Cl)cc1)C1CCN(C(=O)c2ccc(F)cc2)CC1`, 4.03%.
For `Cc1ccc(OC(=O)CN2C(=O)c3ccccc3C2=O)cc1C` the value was -4.28%; for `Cc1cc(C)cc(OC(=O)CCN2C(=O)c3ccccc3C2=O)c1`, -5.68%; for `CC(C)c1ccc(OCC(=O)N(Cc2ccco2)C2CCS(=O)(=O)C2)cc1` (stereo not given), 11.8%.
Consider `CCC(=O)N1CC(=O)Nc2ccc(F)cc2C1c1ccccc1` (stereo not given), for which the inhibition was -3.58%.
Consider `CC(C)NC(=O)N(C)C[C@H]1Oc2c(NC(=O)C3CC3)cccc2C(=O)N([C@H](C)CO)C[C@@H]1C`, for which the inhibition was 1.1%.
Turning to `CC(C)CCNC(=O)C(c1ccc(O)cc1)N(Cc1cccs1)C(=O)C1COc2ccccc2O1` (stereo not given), the inhibition is 22.4%.
For `CCOc1cccc(N(C(=O)C2COc3ccccc3O2)C(C(=O)NC2CCCCC2)c2ccc(O)cc2)c1` (stereo not given) the value was -4.43%; for `CC(=O)N1CCOc2ccc(S(=O)(=O)N3CCC(C(=O)Nc4ccc(C)c(C)c4)CC3)cc21`, 5.83%.
For `CC(Oc1cc2oc(=O)c3c(c2cc1Cl)CCC3)C(=O)NCc1ccccn1` (stereo not given) the value was 31%; for `CC(Oc1ccc2c3c(c(=O)oc2c1)CCCC3)C(=O)NCc1ccccn1` (stereo not given), 33.2%.
For `CCNc1cc(N2CCN(C)CC2)ccc1[N+](=O)[O-]` the value was -1.18%; for `COc1cccc(NC(=S)N2CCc3cc(OC)c(OC)cc3C2)c1`, 1.01%.
In the case of `CCOc1ccc(S(=O)(=O)N(C)c2ccc(OCC(=O)NCc3ccc(C(=O)OC)cc3)cc2)cc1`, the inhibition was -3.45%.
As for `Cc1cccn2c(=O)c3cc(C(=O)NCCc4ccccc4)c(=N)n(CC4CCCO4)c3nc12` (stereo not given), the figure is 4.7%; as for `FC(F)(F)c1cc(Cl)c2nc(-c3ccccc3)cn2c1`, 4.79%.
For `O=C(Nc1ccccc1)N(C1=NCCC1)c1ccc(OC(F)F)cc1` the value was -0.82%; for `COc1ccc(N(C(=O)Nc2ccc(Cl)cc2)C2=NCCC2)cc1`, 42.5%.
Turning to `O=C(c1cc(COc2ccc(F)cc2F)on1)N1CC[C@@H]2CCCC[C@H]2C1`, the inhibition was 8.08%.
Consider `COCC1CCN(C(=O)c2cc(COc3ccc(F)cc3F)on2)C1` (stereo not given), for which the inhibition was -0.65%.
As for `CC(NC(=O)c1cc(F)c(F)cc1Cl)C1CC2CCC1C2` (stereo not given), the figure is 9.14%; as for `Cc1cc(C)cc(NC(=O)N2CCN(C/C=C/c3ccccc3)CC2)c1`, 6.44%; as for `O=C(Nc1cccc(F)c1)N1CCN(C/C=C/c2ccccc2)CC1`, -4.24%.
Regarding `O=C1NC(=O)C2(Cc3ccccc3N3CCCC32)C(=O)N1Cc1ccccc1` (stereo not given), the inhibition is -3.61%.
Regarding `C=CCNC(=O)/C(=C/c1cn(-c2ccccc2)nc1-c1cccc([N+](=O)[O-])c1)NC(=O)c1ccccc1`, the inhibition is 9.03%.
Turning to `NC(=O)/C(N=Nc1ccccc1)=N/Nc1ccccc1`, the inhibition was 63.8%.
As for `O=[N+]([O-])/C(N=Nc1ccccc1)=N\Nc1ccccc1`, the figure is -2.92%.
With `O=C(Cn1nnc(-c2ccc(S(=O)(=O)N3CCCC3)cc2)n1)Nc1ccccc1-n1cccc1`, the inhibition is -4.45%.
As for `CN(CC(=O)Nc1ccc(F)cc1[N+](=O)[O-])Cc1ccccc1`, the inhibition is 6.03%.
`CCOC(=O)c1cc(/C(C)=N/OC(=O)c2ccc(Cl)cc2)on1`: the inhibition is 47.9%.
For `Cc1cc(C(=O)O/N=C(\N)c2ccc(C(C)(C)C)cc2)no1`, the inhibition is 0.64%.
As to `COc1cccc2c(=O)c3c([nH]c12)OC(C)(C)C3`, the inhibition was 1.96%.
With `NC(=O)c1ccsc1NC(=O)c1cc(=O)c2ccccc2o1`, the inhibition is 1.83%.
For `CC1=C(C(N)=O)C(c2ccccc2F)NC(=O)N1` (stereo not given) the value was -4.59%; for `O=C(N/N=C/c1ccc(F)cc1)c1cccc(NC(=O)c2ccc(F)cc2)c1`, 9.14%; for `CC(NC(=O)COC(=O)c1ccc(Cl)cc1O)c1ccc(F)cc1` (stereo not given), 2.35%.
In the case of `CC(C)(C)NC(=O)COC(=O)c1cc(Cl)ccc1[N+](=O)[O-]`, the inhibition was -0.3%.
For `CCOC(=O)c1ccc[n+](CC(=O)c2ccc(OC)cc2)c1` the value was -6.92%; for `CN(C)/C=C/C(=O)c1ccc([N+](=O)[O-])c(CS(=O)(=O)c2ccccc2)c1`, 4.59%; for `Fc1ccc(-c2cc3nc(-c4ccccc4)cc(N4CCOCC4)n3n2)cc1`, -0.86%.
For `OC1CCN(c2cc(-c3ccccc3)nc3cc(-c4ccc(F)cc4)nn23)CC1` the value was 14.2%.
For `O=C(CN1C(=O)S/C(=C\c2ccc(F)cc2)C1=O)Nc1cccc(S(=O)(=O)NCc2ccco2)c1`, the inhibition is -0.96%.
As to `C=CCNC(=O)C1CCN(c2cnccn2)CC1`, the inhibition was 1%.
Regarding `Cc1ccnc(NC(=O)C2CCN(S(=O)(=O)c3cccc(C(F)(F)F)c3)CC2)c1`, the inhibition is -6.67%.
As to `Cn1c(O)c(C=Nc2ccc(Br)cc2)sc1=O`, the inhibition was 2%.
As for `N=c1oc2cc(O)ccc2cc1C(=O)Nc1ccccn1`, the figure is 9.75%.
Turning to `N=c1oc2ccccc2cc1C(=O)Nc1ccccc1`, the inhibition is -6.06%.
On to `O=C(NCc1nnc(SCC(=O)N2CCCC2)o1)c1ccc(F)cc1`, for which the inhibition was -1.8%.
As to `Cc1cc(C)c(C(=O)N(C)CC2CCCN(CCc3ccccc3F)C2)o1` (stereo not given), the inhibition was 7.36%.
With `CCOC(=O)C1(CCCc2ccccc2)CCN(C(=O)c2ccoc2)CC1`, the inhibition is 3.78%.
As for `CC(=O)Nc1cn(-c2ccccc2)nc1-c1ccccc1`, the inhibition was 8.61%.
In the case of `O=C(Nc1cn(-c2ccccc2)nc1-c1ccc(Cl)cc1)c1ccccc1`, the inhibition was 12.2%.
Take `Oc1cc(NCCc2cccnc2)cc2cccnc12`: the inhibition was 11.9%.
As for `NS(=O)(=O)c1cccc(NC(=O)c2ccc3nc[nH]c3c2)c1`, the inhibition is 1.29%.
With `CC12CCC(=O)N1C(C(=O)Nc1ccc(F)cc1)CS2` (stereo not given), the inhibition was -9.52%.
In the case of `CC(C)c1ccc(NC(=O)C2CSC3(C)CCC(=O)N23)cc1` (stereo not given), the inhibition is 5.83%.
On to `Cc1ccc(CNC(=O)c2ccc(N3CCC4(CC3)CC(c3ccccc3)=NO4)c(NC(=O)c3ccc(Br)cc3)c2)cc1`, for which the inhibition is -2.65%.
`Cc1[nH]c(=O)[nH]c(=O)c1/C=C/C(=O)O`: the inhibition is -3.99%.
Turning to `Nc1c(C(=O)OCC(=O)NCc2ccccc2)[nH]c(=O)[nH]c1=O`, the inhibition was 1.89%.
`Cc1cc(C(F)F)n2ncc(C(=O)N3CCc4ccccc4C3)c2n1`: the inhibition was -2.51%.
`COc1ccc(-c2cc(C(F)F)n3ncc(C(=O)N4CCc5ccccc5C4)c3n2)cc1`: the inhibition was 15.6%.
Regarding `CCN(CC(=O)Nc1c(F)cccc1F)C(=O)c1ccc2c(c1)OCO2`, the inhibition was -12.6%.
Regarding `COc1ccc(S(=O)(=O)CC(O)CN2CCCC2=O)cc1` (stereo not given), the inhibition was -0.37%.
For `COc1cccc(N2C(=O)CN(Cc3ccc(OC)c(OC)c3)C2=S)c1`, the inhibition is 2.7%.
